PubChem BioAssay
Values joined by “and” are separate entries in the source; they are usually repeats but may differ in a detail not shown here. Equal values may be shown once. Active and inactive are the calls of the source.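 How the source made its calls, unless noted: active means inhibition at or above 50% relative to wild type and mutant plate controls; inactive means inhibition below 50%.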

Key:
[1] = inhibitors of TNFa-induced NFkB p65 translocation, primary screen, imaging, HUVEC, MLSMR starter and 10KST1 sets (AID 438;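 active means inhibition above 20% together with a positive visual image hit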;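 further: compound added about 3h40 before a 20 min TNFalpha stimulation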;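 on inhibition: signal is the nuclear over cytoplasmic p65 intensity ratio per well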); details: HUVEC TNFa-induced p65 nuclear translocation; cell count: measured here: nuclei count (cytotoxicity indicator), at 2.08 µM; inhibition: at 2 µM, stronger effect = higher value, 0% TNFa-plus-vehicle, 100% no-TNFa wells
[2] = reduction of polyQ htt aggregates in cells – imaging, exon1htt(103Q)mCFP cells, high-content imaging, primary screen (AID 483;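 active means visual image review flags a hit and inhibition of aggregation exceeds 20%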;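 further: compound exposure lasted 3 days before fixation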;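 on nuclei count: percent of the per-plate median nuclei count of sample wells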); details: exon1htt(103Q)mCFP cell line, aggregate imaging, at 2 µM; inhibition of aggregation: stronger effect = higher value; nuclei count: measured here: cell count, toxicity
[3] = endothelial E-selectin expression blockers – imaging, HUVEC, immunofluorescence, MLSMR starter and 10KST1 sets, primary screen (AID 487;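 active means visually confirmed hit in the image check and inhibition above 20%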;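 on inhibition: signal is fraction of cell area covered by stained E-selectin grains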;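 on nuclei count: 100% = median nuclei count of all wells on the same plate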); details: HUVEC TNFalpha-induced E-selectin immunofluorescence imaging, at 2 µM; inhibition: stronger effect = higher value; nuclei count: measured here: cell number, toxicity
[4] = Primary imaging screen for DUSP6 inhibitors that restore phospho-Erk in transfected HeLa cells, chemical complementation (AID 609;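 active means compounds giving at least 50% inhibition in the cell-based MKP-3 phosphatase rescue imaging test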;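 on inhibition: phospho-Erk level distribution per well compared with pooled transfected vehicle control wells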); details: HeLa MKP-3 transfected, phospho-Erk imaging KS statistic, at 10 µM, cells stimulated with TPA for 15 min
[5] = target: Dual specificity protein phosphatase 6 (Homo sapiens) (UniProt Q16828); assay: as above; details: HeLa MKP-3 transfected, phospho-Erk imaging KS statistic; at 10 µM; stronger effect = higher value; cells stimulated with TPA for 15 min
Sequence of Dual specificity protein phosphatase 6 (Homo sapiens) (Q16828 whole entry, looked up): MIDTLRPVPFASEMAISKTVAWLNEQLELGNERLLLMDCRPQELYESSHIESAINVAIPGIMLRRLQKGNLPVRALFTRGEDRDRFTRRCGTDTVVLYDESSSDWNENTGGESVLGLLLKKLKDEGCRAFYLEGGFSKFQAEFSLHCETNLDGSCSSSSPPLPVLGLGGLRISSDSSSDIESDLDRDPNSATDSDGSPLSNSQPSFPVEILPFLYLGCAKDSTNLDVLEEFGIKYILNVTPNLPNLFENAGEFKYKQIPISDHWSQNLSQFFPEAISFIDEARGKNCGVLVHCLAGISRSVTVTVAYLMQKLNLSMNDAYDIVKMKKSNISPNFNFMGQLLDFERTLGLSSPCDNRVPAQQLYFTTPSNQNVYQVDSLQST

[6] = target: Voltage-gated potassium channel subunit beta-2 (Rattus norvegicus) (UniProt P62483); assay: inhibitors of rat Kvbeta2 reductase activity – biochemical, NADPH fluorescence, primary screen (AID 622;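 active means fluorescence slope higher than the sample average by over 3 SD, cut at about -0.22 in these data, passing the limit was not always enough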;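 further: slope of raw intensity against log time taken from 70 to 1610 s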); details: recombinant KvBeta, 4-cyanobenzaldehyde reduction, at 10 µM, stronger effect = higher value
Sequence of Voltage-gated potassium channel subunit beta-2 (Rattus norvegicus) (P62483 whole entry, looked up): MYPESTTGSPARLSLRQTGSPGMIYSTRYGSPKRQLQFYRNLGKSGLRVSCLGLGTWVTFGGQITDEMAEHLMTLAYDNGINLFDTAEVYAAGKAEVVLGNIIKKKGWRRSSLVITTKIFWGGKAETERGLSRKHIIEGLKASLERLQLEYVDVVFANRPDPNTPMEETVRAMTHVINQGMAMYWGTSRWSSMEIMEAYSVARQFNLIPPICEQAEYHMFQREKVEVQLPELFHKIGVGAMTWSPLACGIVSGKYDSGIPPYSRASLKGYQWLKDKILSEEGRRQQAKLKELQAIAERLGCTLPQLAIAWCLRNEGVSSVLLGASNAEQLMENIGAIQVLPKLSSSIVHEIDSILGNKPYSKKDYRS

[7] = target: Voltage-gated potassium channel subunit beta-2 (Rattus norvegicus) (UniProt P62483); assay: enhancers of rat Kvbeta2 NADPH turnover – biochemical, NADPH fluorescence, primary screen (AID 623;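 active means NADPH fluorescence slope more negative than the mean of all samples by about 3 SD, 99.7% confidence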;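 further: fluorescence intensity change per second fitted from 20 to 320 s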); details: Recombinant KvBeta, NADPH fluorescence decrease slope, 10 min; at 10 µM; stronger effect = lower value
[8] = target: Alpha-2C adrenergic receptor (Homo sapiens) (UniProt P18825); assay: compounds altering alpha2C-coupled GIRK flux – cell-based, HEK293 alpha2C/GIRK1/2, thallium flux, primary screen (AID 624;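 active means fluorescence slope after compound addition differing from the mean of all screened samples at 99.7% confidence, in either direction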;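 further: slope of fluorescence ratio to pre-addition baseline per second over 15 to 24 s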); details: thallium flux BTC fluorescence, at 10 µM, actives lie on both sides
Sequence of Alpha-2C adrenergic receptor (Homo sapiens) (P18825 whole entry, looked up): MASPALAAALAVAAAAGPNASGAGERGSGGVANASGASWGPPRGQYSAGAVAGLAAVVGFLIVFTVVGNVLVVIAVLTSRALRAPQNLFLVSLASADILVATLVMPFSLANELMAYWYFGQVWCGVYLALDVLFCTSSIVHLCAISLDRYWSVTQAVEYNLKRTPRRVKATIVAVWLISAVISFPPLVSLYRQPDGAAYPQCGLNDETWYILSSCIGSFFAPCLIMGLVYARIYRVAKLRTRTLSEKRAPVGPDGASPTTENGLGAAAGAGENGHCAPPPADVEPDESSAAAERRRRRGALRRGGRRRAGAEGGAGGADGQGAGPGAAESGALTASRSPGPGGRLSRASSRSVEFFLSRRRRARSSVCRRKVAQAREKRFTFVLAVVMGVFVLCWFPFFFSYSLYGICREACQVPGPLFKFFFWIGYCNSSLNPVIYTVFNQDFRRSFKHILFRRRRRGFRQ

[9] = inhibitors of larval lipid processing in zebrafish, primary screen, whole organism, PED6 fluorescence, gall bladder and intestine (AID 686;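 active means a full or partial loss of lipid-probe fluorescence in the fish gall bladder, intestine or both, judged by eye; inactive means no fluorescence loss, or compound toxic to the fish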;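 further: larvae 5 to 7 days old with five fish per well; signal comes from phospholipase A2 cleavage of quenched PED6 carried via bile; overnight exposure to compound and PED6 before scoring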); details: Zebrafish larvae PED6 lipid processing, fluorescence scoring; screened at 20 µM (by protocol)
[10] = loss of swimming-algae plug formation – whole organism, Chlamydomonas reinhardtii, WT vs cilia-less mutant, absorbance, 96-well, primary screen (AID 463189); details: Chlamydomonas reinhardtii gravitaxis, OD600 absorbance, 2 days; at 10 µM; stronger effect = higher value;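 further: 0% = wild type cc124 cells in DMSO and 100% = ciliumless bld1 mutant cells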
[11] = blockers of RIG-like receptor reporter activation – cell-based, Sendai virus stimulus, luciferase, 10K MLSCN set, TLR/RLR signaling modifier project, primary screen (AID 602276;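 active means inhibition at or above 50% at 10 µM; inactive means inhibition below 50%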;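 further: firefly luciferase from ISG56 promoter only with Renilla not read in this screen; 0% = Sendai virus plus DMSO and 100% = medium plus DMSO without virus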); details: HEK293 RL24 IRF3 luciferase reporter, at 10 µM, stronger effect = higher value
[12] = TLR3 IRF3 reporter activation blockers – cell-based, poly I:C stimulus, luciferase, 10K MLSCN set, primary screen (AID 602277;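 active means inhibition of the reporter signal at or above 50%; inactive means inhibition below 50%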); details: HEK293-TLR3 RL24 IRF3 luciferase reporter, at 10 µM, stronger effect = higher value
[13] = measured here: cell density z-score
[14] = measured here: nuclear c-Myc green intensity z-score
[15] = measured here: nuclear pErk red intensity z-score, stronger effect = higher value

Structure (SMILES)	cell count [1]	inhibition [1]	inhibition of aggregation [2]	nuclei count [2] [%]	inhibition [3]	nuclei count [3]	z-score [4, 13]	z-score [4, 14]	z-score [4, 15]	inhibition [5]	fluorescence slope [6]	NADPH fluorescence slope [7]	slope [8]	outcome [9]	inhibition [10]	inhibition [11]	inhibition [12]
Cc1cc(-c2ccccc2)nnc1NCCN1CCOCC1	674	5.8% (inactive)	-29.4% (inactive)	99.9	-64.4% (inactive)	119%	0.561	0.88	0.22	25.7% (inactive)	-0.472 (inactive)	-2e-05 (inactive)	0.00515 (inactive)	inactive	15.7% (inactive)	13.3% (inactive)	33.7% (inactive)
Nc1nc2ccc(OC(F)(F)F)cc2s1	540	-0.5% (inactive)	-1.7% (inactive)	86.1	-27.8% (inactive)	107%	2.05	-1.62	-0.877	36.7% (inactive)	-0.427 (inactive)	2.4e-05 (inactive)	0.00474 (inactive)	inactive	4.87% (inactive) and -11.8% (inactive)	-14.6% (inactive)	-58.1% (inactive)
CC1=NN(c2ccccc2)C(=O)C1	619	-5.9% (inactive)	2.5% (inactive)	98	-82.4% (inactive)	130%	0.599	-0.649	1.01	9.37% (inactive)	-0.432 (inactive)	5.3e-06 (inactive)	0.00466 (inactive)	inactive	11.5% (inactive)	-68.4% (inactive)	52% (active)
CC(=O)OCC(=O)[C@@]12OC3(CCCC3)O[C@@H]1C[C@H]1[C@@H]3CCC4=CC(=O)C=C[C@]4(C)[C@@]3(F)[C@@H](O)C[C@@]12C	609	-5.2% (inactive)	-15.8% (inactive)	51.6	-15.3% (inactive)	118%	0.724	0.328	0.81	5.42% (inactive)	-0.54 (inactive)	-2.6e-05 (inactive)	0.0055 (inactive)	inactive	22.1% (inactive)	8.27% (inactive)	39.3% (inactive)
CCc1cn([C@H]2C[C@H](O)[C@@H](CO)O2)c(=O)[nH]c1=O	644	-9.9% (inactive)	-3.6% (inactive)	102	-69.2% (inactive)	120%	-0.967	-0.117	0.506	9.37% (inactive)	-0.477 (inactive)	5.1e-06 (inactive)	0.00501 (inactive)	inactive	21.4% (inactive)	18.1% (inactive)	34% (inactive)
CC(=O)OCC(=O)[C@@]1(OC(C)=O)[C@@H](C)C[C@H]2[C@@H]3C[C@H](F)C4=CC(=O)C=C[C@]4(C)[C@@]3(F)[C@@H](O)C[C@@]21C	659	-5.5% (inactive)	-7.2% (inactive)	68.3	-71.2% (inactive)	116%	1.64	-1.42	-1.55	29.1% (inactive)	-0.482 (inactive)	-7.3e-05 (inactive)	0.00497 (inactive)	inactive	3.31% (inactive)	4.93% (inactive)	44.4% (inactive)
CCCOc1cccc(-c2nnc(N)s2)c1	605	-3.6% (inactive)	-31.3% (inactive)	108	-83.5% (inactive)	111%	0.352	-0.262	-0.207	-11.5% (inactive)	-0.443 (inactive)	-5.5e-05 (inactive)	0.00934 (inactive)	inactive	-3.59% (inactive)	-30.1% (inactive)	-65.7% (inactive)
CCCCc1c(O)nc(SCCN(C)C)n(-c2ccccc2)c1=O	326	-8.8% (inactive)	2.2% (inactive)	94.9	-40.2% (inactive)	96.4%	-1.09	2.21	0.182	12.3% (inactive)	-0.438 (inactive)	-0.000152 (inactive)	0.00653 (inactive)	inactive	-12.4% (inactive)	7.92% (inactive)	1.23% (inactive)
C/C=C(/C(=C/C)c1ccc(O)cc1)c1ccc(O)cc1	603	-14.5% (inactive)	10.1% (inactive)	112	-76% (inactive)	132%	-0.991	-0.543	0.777	13.3% (inactive)	-0.459 (inactive)	-5.4e-05 (inactive)	0.00464 (inactive)	inactive	25.6% (inactive)	8.63% (inactive)	33.1% (inactive)
Cc1ccccc1C(OCCN(C)C)c1ccccc1 (stereo not given)	644	-4.5% (inactive)	-3% (inactive)	89	-41.9% (inactive)	103%	-0.367	-1.7	0.158	-0.828% (inactive)	-0.48 (inactive)	-2.2e-05 (inactive)	0.00302 (inactive)	inactive	24.9% (inactive) and 29.3% (inactive)	22.3% (inactive)	42.3% (inactive)
CN(C)CCN(Cc1ccccc1)c1ccccn1	526	-10.5% (inactive)	18.7% (inactive)	98.3	-31.1% (inactive)	109%	-0.393	0.385	-0.67	9.37% (inactive)	-0.432 (inactive)	-8.6e-05 (inactive)	0.00588 (inactive)	inactive	49.5% (inactive)	11.1% (inactive)	33.9% (inactive)
Cc1c(OCC(F)(F)F)ccnc1CS(=O)c1nc2ccccc2[nH]1 (stereo not given)	654	0.3% (inactive)	8.2% (inactive)	77.3	-74.2% (inactive)	98.2%	1.3	-0.826	-0.353	14.6% (inactive)	-0.466 (inactive)	-3.7e-05 (inactive)	0.00411 (inactive)	inactive	-14.9% (inactive) and -4.97% (inactive)	-45.4% (inactive)	-64.9% (inactive)
O=C(O)CCc1cc(I)c(Oc2ccc(O)c(I)c2)c(I)c1	623	-9.5% (inactive)	-4.4% (inactive)	107	-120% (inactive)	127%	1.17	-0.143	0.645	9.37% (inactive)	-0.522 (inactive)	-5.4e-05 (inactive)	0.00395 (inactive)	inactive	3.29% (inactive)	21.3% (inactive)	34.6% (inactive)
CC(C[N+](C)(C)C)OC(N)=O (stereo not given)	492	17.2% (inactive)	-16.6% (inactive)	106	-25.7% (inactive)	125%	-0.295	0.566	-0.0176	5.42% (inactive)	-0.491 (inactive)	-6.6e-05 (inactive)	0.00575 (inactive)	inactive	4.16% (inactive) and 23.3% (inactive)	14.7% (inactive)	38.3% (inactive)
CN(C1CCS(=O)(=O)C1)S(=O)(=O)c1cccc2nsnc12 (stereo not given)	506	-15.3% (inactive)	-7.5% (inactive)	117	-64.1% (inactive)	135%	0.217	0.807	-0.289	-16.8% (inactive)	-0.513 (inactive)	-6.5e-05 (inactive)	0.00498 (inactive)	inactive	19.4% (inactive)	15.8% (inactive)	14.5% (inactive)
O=C(C1CCCCC1)N1CC(=O)N2CCc3ccccc3C2C1 (stereo not given)	552 and 561	-7.7% (inactive) and -4.1% (inactive)	16.2% (inactive)	109	-103% (inactive) and -50.4% (inactive)	115% and 103%	-1.12 and -0.574	0.266 and 0.927	-0.413 and -1.5	1.48% (inactive) and 1.9e-07% (inactive)	-0.447 (inactive) and -0.51 (inactive)	2.3e-05 (inactive) and -4.3e-06 (inactive)	0.00517 (inactive) and 0.00493 (inactive)	inactive	6.15% (inactive) and -13.5% (inactive) and -10.9% (inactive)	8.76% (inactive)	17.3% (inactive)
CCSC(SCC)[C@H](O)[C@@H](O)[C@H](O)[C@H](O)CO	619	-2.2% (inactive)	-0.2% (inactive)	107	-75.4% (inactive)	116%	-0.857	-0.361	-0.437	-4.44% (inactive)	-0.451 (inactive)	1.5e-05 (inactive)	0.00559 (inactive)	inactive	-8.68% (inactive)	10.6% (inactive)	28.3% (inactive)
C=CCn1cnc2c(c1=O)c1nc3ccccc3nc1n2-c1ccc(C)cc1	548	-5.7% (inactive)	-8.4% (inactive)	100	-70.3% (inactive)	132%	-0.575	-1.45	1.52	-2.07% (inactive)	-0.354 (inactive)	-6.7e-05 (inactive)	0.00438 (inactive)	inactive	15.4% (inactive)	15.3% (inactive)	10% (inactive)
CCC(c1c(C)n(C)n(-c2ccccc2)c1=O)c1c(C)n(C)n(-c2ccccc2)c1=O	550	-4.3% (inactive)	27.5% (inactive)	89.2	-51.3% (inactive)	125%	-0.849	-0.188	-0.348	3.66% (inactive)	-0.488 (inactive)	-0.000154 (inactive)	0.00494 (inactive)	inactive	5% (inactive)	17.6% (inactive)	17.1% (inactive)
CN(Cc1ccccc1)Cc1c[nH]c2ccccc12	531	-15.1% (inactive)	-1% (inactive)	83.3	-35.1% (inactive)	121%	-0.293	-1.22	-1.11	-4.27% (inactive)	-0.409 (inactive)	-4.2e-05 (inactive)	0.00379 (inactive)	inactive	22.7% (inactive)	13.3% (inactive)	24.2% (inactive)
